Growth inhibition, inhibition and outcome data for 20 molecules are collected here from PubChem BioAssay.

Experiment [1] in a line: antimalarial activity against Dd2 strain (AID 2302;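 active means growth inhibition above 50% at the single 2 µM test dose, taken to imply half-maximal potency below 2 µM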;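 further: 0% = DMSO untreated growth and 100% = chloroquine plus artemisinin killed control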). The following applies: P. falciparum Dd2 in RBCs, LDH growth readout, 72 h; at 2 µM; active compounds read high.
Experiment [2] is described as follows: HepG2 cytotoxicity, primary screen, cytotoxicity control for P. falciparum antimalarial project, cell-based, ATP luminescence (AID 2303;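 active means inhibition above 50%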;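 further: 0% = DMSO wells and 100% = digitonin-killed cells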). The settings on record: HepG2 viability, 24-48 h, at 10 µM, active compounds read high.
For experiment [3], the target named is L-lactate dehydrogenase (Plasmodium falciparum (isolate CDC / Honduras)) (UniProt Q27743). In words: PfLDH activity inhibition – cell lysate, 3D7 strain, counter-screen for P. falciparum growth inhibition project (AID 2304).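 Further: 0% = vehicle and 100% = reference inhibitor.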 The following applies: P. falciparum 3D7 crude extract, LDH APAD/NBT absorbance; at 2 µM; active compounds read high. In general terms: Counterscreens check selectivity or assay interference.

The nature of experiment [4]: inhibition of 3D7 malaria parasite growth – strain 3D7 (AID 2306).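 Further: 0% = DMSO wells and 100% = chloroquine plus artemisinin control wells.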 The settings on record: P. falciparum 3D7 erythrocytic growth, LDH absorbance, 72 h; at 2 µM; active compounds read high.
Experiment [5] addresses Calcium-dependent protein kinase 1 (Plasmodium falciparum (isolate 3D7)) (UniProt P62344). The experiment can be described thus: PfCDPK1 kinase inhibitors, biochemical, TCAMS library (AID 1159585; cut-off not given, nearly all actives have IC50 up to about 0.98 µM;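 further: inhibitors leave more ATP so luminescence rises with inhibition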). The settings on record: recombinant PfCDPK1, Kinase-Glo ATP depletion luminescence.
For experiment [6], the target named is Plasmodium falciparum protein kinase 6 (PK6, PF3D7_1337100) (UniProt Q8IDW1). In words: PfPK6 kinase inhibitors, biochemical, TCAMS library (AID 1159586). The settings on record: recombinant PfPK6, Kinase-Glo ATP depletion luminescence. On the technique in general: Kinase-Glo measures the ATP left after a reaction by luminescence.
Experiment [7] addresses Protein kinase 7 (PK7), Plasmodium falciparum 3D7 (PF3D7_0213400) (UniProt Q7YTF7). In words: inhibition of Plasmodium PK7 catalytic activity – biochemical, TCAMS antimalarial set, Kinase-Glo luminescence (AID 1159587). The settings on record: recombinant PfPK7, Kinase-Glo ATP depletion luminescence.
The target of experiment [8] is Calcium-dependent protein kinase 4 (Plasmodium falciparum (isolate 3D7)) (UniProt Q8IBS5). In words: PfCDPK4 kinase inhibitors, biochemical, TCAMS library (AID 1159588; cut-off not given, nearly all actives have IC50 up to about 0.91 µM). The following applies: recombinant PfCDPK4, Kinase-Glo ATP depletion luminescence.

Unmarked numbers belong to inactive results. For some of these results: Measured potencies and affinities stand elsewhere. Calls of active or inactive are those of the source. Unless noted, how the calls were made is not given here.

L-lactate dehydrogenase (Plasmodium falciparum (isolate CDC / Honduras)), sequence (Q27743 whole entry, looked up): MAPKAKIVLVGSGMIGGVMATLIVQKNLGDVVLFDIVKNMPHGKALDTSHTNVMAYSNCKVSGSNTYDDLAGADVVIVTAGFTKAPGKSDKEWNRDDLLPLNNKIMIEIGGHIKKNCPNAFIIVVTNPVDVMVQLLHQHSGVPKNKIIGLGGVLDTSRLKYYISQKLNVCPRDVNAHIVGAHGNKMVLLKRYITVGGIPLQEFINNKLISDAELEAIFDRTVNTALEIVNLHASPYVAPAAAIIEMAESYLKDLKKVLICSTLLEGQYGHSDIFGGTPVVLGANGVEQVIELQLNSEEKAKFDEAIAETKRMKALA
Protein kinase 7 (PK7), Plasmodium falciparum 3D7 (PF3D7_0213400), sequence (Q7YTF7 1-343): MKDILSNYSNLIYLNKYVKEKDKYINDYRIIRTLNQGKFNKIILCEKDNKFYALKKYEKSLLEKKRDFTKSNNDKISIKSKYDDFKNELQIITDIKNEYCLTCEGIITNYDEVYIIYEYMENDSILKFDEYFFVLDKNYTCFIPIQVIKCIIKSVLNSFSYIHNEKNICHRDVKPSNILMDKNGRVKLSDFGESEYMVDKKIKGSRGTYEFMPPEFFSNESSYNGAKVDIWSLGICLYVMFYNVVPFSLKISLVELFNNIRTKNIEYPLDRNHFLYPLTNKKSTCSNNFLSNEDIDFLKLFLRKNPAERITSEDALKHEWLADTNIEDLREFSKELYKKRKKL
Plasmodium falciparum protein kinase 6 (PK6, PF3D7_1337100), sequence (Q8IDW1 1-305): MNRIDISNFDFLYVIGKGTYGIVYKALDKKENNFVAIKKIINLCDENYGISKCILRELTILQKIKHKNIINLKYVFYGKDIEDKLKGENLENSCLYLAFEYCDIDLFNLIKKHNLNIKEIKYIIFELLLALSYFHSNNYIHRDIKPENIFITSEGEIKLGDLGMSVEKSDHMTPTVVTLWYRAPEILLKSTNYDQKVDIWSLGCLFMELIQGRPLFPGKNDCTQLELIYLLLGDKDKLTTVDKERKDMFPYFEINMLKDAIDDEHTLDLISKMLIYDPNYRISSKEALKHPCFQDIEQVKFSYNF
Calcium-dependent protein kinase 4 (Plasmodium falciparum (isolate 3D7)), sequence (Q8IBS5 whole entry, looked up): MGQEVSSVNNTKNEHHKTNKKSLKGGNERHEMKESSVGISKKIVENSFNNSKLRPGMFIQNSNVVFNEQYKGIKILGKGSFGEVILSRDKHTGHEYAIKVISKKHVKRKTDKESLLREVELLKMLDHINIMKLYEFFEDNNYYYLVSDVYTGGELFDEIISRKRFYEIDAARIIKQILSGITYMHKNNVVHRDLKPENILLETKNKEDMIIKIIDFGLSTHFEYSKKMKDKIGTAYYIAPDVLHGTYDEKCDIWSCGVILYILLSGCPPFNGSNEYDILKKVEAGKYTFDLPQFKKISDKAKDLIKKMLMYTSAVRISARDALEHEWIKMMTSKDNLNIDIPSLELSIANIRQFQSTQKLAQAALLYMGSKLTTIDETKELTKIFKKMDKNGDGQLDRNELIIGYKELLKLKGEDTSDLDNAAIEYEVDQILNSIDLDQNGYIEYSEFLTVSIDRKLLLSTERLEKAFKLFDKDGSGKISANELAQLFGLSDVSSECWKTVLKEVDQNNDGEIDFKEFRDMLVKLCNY
Calcium-dependent protein kinase 1 (Plasmodium falciparum (isolate 3D7)), sequence (P62344 whole entry, looked up): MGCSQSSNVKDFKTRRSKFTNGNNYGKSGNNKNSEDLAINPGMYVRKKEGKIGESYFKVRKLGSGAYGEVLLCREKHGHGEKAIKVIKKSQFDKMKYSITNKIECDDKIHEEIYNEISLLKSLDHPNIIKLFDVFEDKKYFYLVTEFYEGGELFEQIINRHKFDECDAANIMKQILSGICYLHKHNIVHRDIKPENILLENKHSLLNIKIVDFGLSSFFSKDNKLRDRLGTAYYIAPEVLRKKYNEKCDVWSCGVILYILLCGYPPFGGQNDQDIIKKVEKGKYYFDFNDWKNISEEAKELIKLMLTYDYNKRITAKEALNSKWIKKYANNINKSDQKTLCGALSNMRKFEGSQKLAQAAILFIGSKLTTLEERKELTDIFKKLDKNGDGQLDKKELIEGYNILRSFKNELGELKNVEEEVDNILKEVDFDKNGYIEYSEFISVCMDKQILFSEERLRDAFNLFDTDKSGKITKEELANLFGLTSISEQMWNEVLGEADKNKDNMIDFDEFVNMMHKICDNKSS

For orientation: inhibition means the change of the read-out against control, counted positive when it falls. In the case of `CSC1=NC(=Nc2ccccc2C)C2(CCC(C(C)(C)C)CC2)N1c1ccccc1Cl` (stereo not given), the growth inhibition in experiment [1] was 89% (active); in experiment [4], 96% (active). Further, the inhibition is 3% in experiment [2] and 4% in experiment [3]. Besides, the result in experiment [5], in experiment [6], in experiment [7] and in experiment [8] was inactive.
Turning to `CCNc1cc(C(=O)N[C@@H](Cc2ccccc2)[C@H](O)CNC(C)(C)CSCC(C)C)cc(N2CCCC2=O)c1`, the growth inhibition in experiment [1] was 97% (active); in experiment [4] it was 101% (active). Moreover, the inhibition in experiment [2] is -20%; in experiment [3], -7%. The outcome in experiment [5], in experiment [6], in experiment [7] and in experiment [8] was inactive.
In the case of `CNCCNCc1ccc(-c2cccc(-c3nc4ccc(F)cc4[nH]3)c2)cc1`, the growth inhibition is 1% in experiment [1] and 93% (active) in experiment [4]. For the same molecule, the inhibition was 10% in experiment [2] and -1% in experiment [3]. In addition, the result in experiment [5], in experiment [6], in experiment [7] and in experiment [8] was inactive.
With `CN(C)c1ccc(OCCCCCCOc2ccccc2)cc1`, the growth inhibition in experiment [1] was 68% (active); in experiment [4], 85% (active). For the same molecule, the results for the inhibition in experiment [2] and in experiment [3] were -7% and -5%, respectively. Further, the result in experiment [5], in experiment [6], in experiment [7] and in experiment [8] was inactive.
For the molecule `CCCCCCN=C(N)c1ccc2nc(-c3ccc(O)cc3)[nH]c2c1`, the figures for the growth inhibition in experiment [1] and in experiment [4] were 99% (active) and 100% (active), respectively. In addition, the results for the inhibition in experiment [2] and in experiment [3] were -3% and 1%, respectively. In addition, the outcome in experiment [5], in experiment [6], in experiment [7] and in experiment [8] was inactive.
Regarding `O=C(Nc1ccc(-c2cccc(-c3nc4ccc(C(F)(F)F)cc4[nH]3)c2)cc1)c1csnn1`, the growth inhibition in experiment [1] was 25%; in experiment [4], 98% (active). Also, the inhibition was 42% in experiment [2] and -2% in experiment [3]. Moreover, the result in experiment [5], in experiment [6], in experiment [7] and in experiment [8] was inactive.
Consider `CN(C)CCNc1cc(-c2cccnc2)nc(-c2ccncc2)n1`, for which the values for the growth inhibition in experiment [1] and in experiment [4] were 98% (active) and 100% (active), respectively. The inhibition was 33% in experiment [2] and -5% in experiment [3]. Moreover, the outcome in experiment [5], in experiment [6], in experiment [7] and in experiment [8] was inactive.
As to `CC[C@H](C)CNC(=O)c1cncc(-c2cccc(CNCCCc3ccccc3)c2)c1`, the growth inhibition is 0% in experiment [1] and 95% (active) in experiment [4]. The figures for the inhibition in experiment [2] and in experiment [3] were 9% and 1%, respectively. Besides, the result in experiment [5], in experiment [6], in experiment [7] and in experiment [8] was inactive.
In the case of `Cc1cccc(C(=O)Nc2ccc(N3CCCN(Cc4cccc(O)c4)CC3)cc2)c1`, the growth inhibition is 44% in experiment [1] and 92% (active) in experiment [4]. The inhibition was 2% in experiment [2] and -3% in experiment [3]. Moreover, the outcome in experiment [5], in experiment [6], in experiment [7] and in experiment [8] was inactive.
Take `CCCS(=O)(=O)c1nc(S(=O)(=O)c2ccc(Cl)cc2)c(N2CCCCC2)s1`: the growth inhibition in experiment [1] is 34%; in experiment [4], 87% (active). For the same molecule, the inhibition is 3% in experiment [2] and -3% in experiment [3]. The result in experiment [5], in experiment [6], in experiment [7] and in experiment [8] was inactive.
`CO/C(=C\C=C\c1cc2cc(Cl)c(Cl)cc2[nH]1)C(=O)NCCCN1CCN(c2ccncc2)CC1`: the growth inhibition was 96% (active) in experiment [1] and 98% (active) in experiment [4]. For the same molecule, the inhibition in experiment [2] is 12%; in experiment [3] it was 4%. The result in experiment [5], in experiment [6], in experiment [7] and in experiment [8] was inactive.
On to `O=C(Nc1ccc2c(c1)CNCC2)c1ccc(-c2ccc(Cl)cc2)cc1`, for which the growth inhibition in experiment [1] is 28%; in experiment [4], 96% (active). Further, the inhibition is 52% (active) in experiment [2] and 6% in experiment [3]. The outcome in experiment [5], in experiment [6], in experiment [7] and in experiment [8] was inactive.
In the case of `CCCCc1ccc(C(=O)Nc2ccc3nc(N4CCN(C)CC4)cc(C)c3c2)cc1`, the growth inhibition in experiment [1] was 21%; in experiment [4] it was 90% (active). In addition, the inhibition in experiment [2] was 44%; in experiment [3], -6%. Besides, the result in experiment [5], in experiment [6], in experiment [7] and in experiment [8] was inactive.
As to `Oc1cccc(Nc2nc(NCc3ccco3)c3ccccc3n2)c1`, the results for the growth inhibition in experiment [1] and in experiment [4] were 74% (active) and 103% (active), respectively. The inhibition in experiment [2] is 9%; in experiment [3] it was 0%. The result in experiment [5], in experiment [6], in experiment [7] and in experiment [8] was inactive.
For `O=C(/C=C/c1ccc2ccccc2c1)NCCCCCN1CCC(c2c[nH]c3ccccc23)CC1`, the values for the growth inhibition in experiment [1] and in experiment [4] were 4% and 90% (active), respectively. Besides, the figures for the inhibition in experiment [2] and in experiment [3] were 18% and 6%, respectively. For the same molecule, the result in experiment [5], in experiment [6], in experiment [7] and in experiment [8] was inactive.
Turning to `CN(C)CCNC(=O)[C@H](Cc1ccccc1)NC(=O)c1ccc(O)c(-c2ccc(Cl)c(Cl)c2)c1`, the growth inhibition is 0% in experiment [1] and 98% (active) in experiment [4]. The inhibition in experiment [2] was -1%; in experiment [3], -6%. In addition, the outcome in experiment [5], in experiment [6], in experiment [7] and in experiment [8] was inactive.
`COc1cccc2c(NN=Cc3cccc(Cl)c3)cc(C)nc12`: the growth inhibition in experiment [1] is 75% (active); in experiment [4] it was 101% (active). For the same molecule, the values for the inhibition in experiment [2] and in experiment [3] were 3% and 2%, respectively. The result in experiment [5], in experiment [6], in experiment [7] and in experiment [8] was inactive.
Take `CN(C)CCOc1ccc(-c2cc(-c3ccncc3)c(-c3ccc(Cl)c(O)c3)o2)cc1`: the growth inhibition in experiment [1] is 93% (active); in experiment [4], 99% (active). For the same molecule, the inhibition in experiment [2] was 0%; in experiment [3], -5%. Besides, the result in experiment [5], in experiment [6], in experiment [7] and in experiment [8] was inactive.
As to `CCc1c(CCNCCCCCCNCCc2ccc(Br)cc2)ccc(OC)c1OC`, the growth inhibition in experiment [1] is 14%; in experiment [4], 99% (active). The inhibition in experiment [2] was 100% (active); in experiment [3], 0%. For the same molecule, the outcome in experiment [5], in experiment [6], in experiment [7] and in experiment [8] was inactive.
With `CCc1ccc(CN2CCC(NC(=O)c3ccc(-c4ccc(N(C)C)cc4)s3)CC2)cc1`, the results for the growth inhibition in experiment [1] and in experiment [4] were 44% and 84% (active), respectively. For the same molecule, the inhibition in experiment [2] is 52% (active); in experiment [3], -4%. In addition, the outcome in experiment [5], in experiment [6], in experiment [7] and in experiment [8] was inactive.
